# Experimental data reported in PubChem BioAssay AID652031 (The Scripps Research Institute Molecular Screening Center, 2013).
# About 70 (0.4%) of roughly 16,000 compounds were called active. This excerpt belongs to a sample that is enriched for actives. Unmarked numbers belong to inactive results. Cut-off read from the data, not from the text of the source: active = inhibition above about 50%; inactive = the rest.
# Biological target: Kappa-type opioid receptor (Homo sapiens) (UniProt P41145)
# Experiment: antagonists of human kappa opioid receptor OPRK1, Maybridge library (AID 652031)
# Details: OPRK1 cells, antagonist mode, fluorescence readout; at 9 µM; stronger effect = higher value
# Kappa-type opioid receptor (Homo sapiens), sequence (P41145 whole entry, looked up): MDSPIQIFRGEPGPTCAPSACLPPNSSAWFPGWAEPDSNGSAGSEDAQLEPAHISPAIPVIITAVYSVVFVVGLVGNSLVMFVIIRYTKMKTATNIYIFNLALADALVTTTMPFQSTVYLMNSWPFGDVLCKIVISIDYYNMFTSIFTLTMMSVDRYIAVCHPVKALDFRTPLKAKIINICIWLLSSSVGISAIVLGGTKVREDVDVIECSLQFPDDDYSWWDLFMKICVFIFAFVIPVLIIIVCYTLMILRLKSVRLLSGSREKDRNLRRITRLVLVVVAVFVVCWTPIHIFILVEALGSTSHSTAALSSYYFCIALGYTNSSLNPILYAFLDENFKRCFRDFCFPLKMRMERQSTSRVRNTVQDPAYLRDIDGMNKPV
row,SMILES,inhibition
1,COc1ccc(COCC(O)CN2CCN(c3ccc(C(F)(F)F)cn3)CC2)cc1 (stereo not given),-10.5%
2,O=C(CSc1nnc(-c2ccncc2)o1)N1CCc2ccccc21,-5.6%
3,CN(C)c1cccc2c1c(NC(=O)Nc1ccc(OCc3ccccc3)cc1)nn2C,60.6% (active)
4,CC(=O)OCc1ccc(COC(C)=O)c(OC(C)=O)c1OC(C)=O,-15.9%
5,O=c1oc2ccc(Cl)cc2cc1-c1ccc([N+](=O)[O-])cc1,-18.5%
6,O=C(Nc1ccccc1C(=O)NC1CCSC1)c1cccc(Cl)c1 (stereo not given),-15%
7,CCCS(=O)(=O)c1csc(C(=O)OC)c1N/N=C/c1cccs1,-24.1%
8,Nc1ccccc1SC(C[N+](=O)[O-])c1ccccc1 (stereo not given),10.6%
9,O=C1C(Cl)=C(Oc2cc(Cl)c(Cl)cc2Cl)C(=O)c2ccccc21,21.4%
10,Cc1nn(-c2ccccc2)nc1C(=O)Nc1nnc(C2CC2)s1,8.4%
11,CCCCCCCN=C(C)c1ccccc1O,-21.6%
12,O=C(O)CCC(=O)Nc1ccc2c(c1)OCCCO2,8.3%
13,O=C(NCc1cccnc1)c1ccccc1NC(=O)c1c(F)cccc1F,-15.7%
14,COc1cccc2cc(C(=O)O)oc12,19.9%
15,S=C(NNC(=S)NC1CC2C=CC1C2)NC1CC2C=CC1C2 (stereo not given),-4.1%
16,O=C(OCc1ccco1)c1cnc(Nc2ccc(OC(F)(F)F)cc2)nc1C(F)(F)F,17.4%
17,CC(OC(=O)c1cccc(Cl)c1)c1ccc[n+](C)c1 (stereo not given),1.5%
18,Cc1cc(NC(=O)c2cc(-c3ccccc3)c(C(F)(F)F)s2)no1,-1.6%
19,O=c1oc2c3ccccc3c3oc(=O)sc3c2s1,13.6%
20,COc1ccc2c(OC(C)=O)coc2c1,-6.7%
21,CS/C(=N/S(=O)(=O)c1c(C)noc1C)NNC(=O)Nc1ccc(Cl)cc1,1.3%
22,COC(=O)c1ccccc1NC(=S)NNC(=O)c1ccc([N+](=O)[O-])cc1,7.8%

row,SMILES,inhibition
1,CCOC(=O)c1c(C)csc1NC(=O)CC(=O)C(F)(F)F,-3%
2,N/C(=N/OC(=O)NC(=O)c1c(Cl)cccc1Cl)c1ccc(F)cc1F,-5.4%
3,O=C(NCc1ccc2c(c1)OCO2)c1sccc1Br,-14.9%
4,CCOC(=O)C(NC(=O)c1ccco1)(Nc1cc(C)ccn1)C(F)(F)F (stereo not given),-1.7%
5,CCCc1c(C(=O)O)cnn1-c1ccc(Cl)cc1,-5.5%
6,CCOc1c(N2CCCCC2)c(=O)c1=O,13.6%
7,N#Cc1cc([N+](=O)[O-])c(N2CCCC2)cc1N1CCCC1,-4.1%
8,O=C(Cn1nnc2ccccc21)NCCSCc1ccco1,6.7%
9,Oc1ccc(-n2cncn2)cc1,-0.4%
10,N#Cc1c(-c2ccccc2)c(-c2ccccc2)n[nH]c1=O,20%
11,OC(CNCc1ccc2c(c1)OCO2)COc1ccccc1 (stereo not given),-20.1%
12,COc1ccc(/C=N/Nc2nc(C)cc(=O)[nH]2)c(OC)c1,10.6%
13,COC(=O)c1cnc(N2CCCN(C(=O)C3COc4ccccc4O3)CC2)nc1C(F)(F)F (stereo not given),-8.4%
14,O=C1NC(=O)c2cc([N+](=O)[O-])c(Sc3c(Cl)cccc3Cl)cc21,4.3%
15,N#Cc1cn(-c2cccc(C(F)(F)F)c2)c(=O)n(Cc2ccc(Cl)cc2)c1=O,-10.4%
16,COC(C)(OC)c1ccc(C#N)c(=S)[nH]1,-2.3%
17,c1ccc(-n2cccc2)c(N2CCCCC2)c1,-9.4%
18,FC(F)(F)c1ccc(-n2cn[nH]c2=S)cc1,-0.4%
19,CSc1nc(-n2nc(C)cc2C)nc(-c2ccco2)c1C#N,-17.5%
20,CC(C)S(=O)(=O)c1cscc1N/C=C(/C#N)C(=O)C1CC1,14.8%
21,O=c1oc(/C=C/c2ccccc2)nc2ccccc12,-41.1%
22,CC(C)NC(=O)NNc1c(Cl)cncc1Cl,4.6%

row,SMILES,inhibition
1,CCOC(=O)/C(C#N)=C/c1ccc(-c2nccs2)cc1C(C)(C)C,-2.8%
2,O=S(=O)(c1ccc(Cl)s1)N1CCN(c2ccccc2)CC1,-14.3%
3,COC(=O)c1cccc(CSc2ncccc2C(=O)O)c1,15.2%
4,c1ccc(-c2nsc(N3CCNCC3)n2)cc1,1.1%
5,COC(=O)c1cc(C(N)=O)c(SC)s1,8.2%
6,O=C1C=C(NNc2ccccc2)CCC1,-30.2%
7,Cc1nc(-n2cccc2)sc1C(=O)N/N=C/c1ccccc1Cl,33.9%
8,COC(=O)c1ccc(S(=O)(=O)N2CCN(c3ccc([N+](=O)[O-])cn3)CC2)n1C,-6.6%
9,N#Cc1ccc(Oc2ccc(Cl)cc2)c([N+](=O)[O-])c1,5.4%
10,Cc1ccc(S(=O)(=O)NNC(=O)CCc2nc(-c3ccc(Cl)cc3)no2)cc1,-5.8%
11,CC(C)(C)NC(=O)N/N=C/c1[nH]ncc1Br,1%
12,Cc1cc(C(=O)NNC(=O)c2cc(C)n(C(C)(C)C)n2)no1,8.1%
13,COC(=O)C1=C(NNc2ncc(Cl)cc2C(F)(F)F)CSC1,-2.3%
14,O=C(NC(=O)C1CCN(c2ncccc2[N+](=O)[O-])CC1)Nc1ccc(Cl)cc1,-2%
15,O=c1cc(-c2ccccc2)sc2ccc(Cl)cc12,-5.7%
16,O=[N+]([O-])c1ccc(N2CCSCC2)cc1O,3.6%
17,COC(=O)c1ccccc1NC(=O)c1ccc(Oc2cc(Cl)cc(Cl)c2)o1,-7%
18,Cn1cnnc1SCC(=O)Nc1cc(C(F)(F)F)cc(C(F)(F)F)c1,0.9%
19,O=C(O)CCC(=O)Nc1ccccc1,9.6%
20,COc1ccccc1N1CCN(C/C(N)=N/O)CC1,-2.8%
21,CSc1sc(C(N)=O)cc1C#N,6.9%
